Experimental data from the supplement of paper PMC12067093, “Discovery and optimisation of a covalent ligand for TRIM25 and its application to targeted protein ubiquitination” (Chemical Science, 2025).
Targets with the largest changes are over-represented here; the source holds about 21,000 in all.

Compound: Cc1cc(ccc1-c1ccccc1)C(=O)N1CCCN(CC1)C(=O)CCl [compound 10]
Experiment: probe-labelled cysteine peptide fold change vs DMSO (competition) (log2 fold change); higher = less target engagement (more negative = stronger competition)
Conditions: THP-1, incubation time: 4 h
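Note: competitive profiling in live THP-1 cells: cysteine peptides tagged with an iodoacetamide desthiobiotin (IA-DTB) probe, intensity after compound treatment relative to DMSO-treated cells.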

Sequence of UniProt Q8N806 (Q8N806 whole entry, looked up): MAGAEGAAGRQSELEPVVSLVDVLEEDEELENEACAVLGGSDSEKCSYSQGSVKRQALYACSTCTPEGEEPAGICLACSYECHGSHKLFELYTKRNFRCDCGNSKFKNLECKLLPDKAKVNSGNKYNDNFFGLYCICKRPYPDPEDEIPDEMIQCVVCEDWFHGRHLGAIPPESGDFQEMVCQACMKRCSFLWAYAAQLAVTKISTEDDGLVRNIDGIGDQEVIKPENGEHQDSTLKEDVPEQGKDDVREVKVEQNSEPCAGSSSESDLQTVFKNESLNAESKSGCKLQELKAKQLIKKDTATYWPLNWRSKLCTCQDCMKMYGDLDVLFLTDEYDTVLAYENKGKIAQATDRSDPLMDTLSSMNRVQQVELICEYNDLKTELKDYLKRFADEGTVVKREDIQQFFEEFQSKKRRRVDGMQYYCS
Sequence of UniProt Q2T9J0 (Q2T9J0 whole entry, looked up): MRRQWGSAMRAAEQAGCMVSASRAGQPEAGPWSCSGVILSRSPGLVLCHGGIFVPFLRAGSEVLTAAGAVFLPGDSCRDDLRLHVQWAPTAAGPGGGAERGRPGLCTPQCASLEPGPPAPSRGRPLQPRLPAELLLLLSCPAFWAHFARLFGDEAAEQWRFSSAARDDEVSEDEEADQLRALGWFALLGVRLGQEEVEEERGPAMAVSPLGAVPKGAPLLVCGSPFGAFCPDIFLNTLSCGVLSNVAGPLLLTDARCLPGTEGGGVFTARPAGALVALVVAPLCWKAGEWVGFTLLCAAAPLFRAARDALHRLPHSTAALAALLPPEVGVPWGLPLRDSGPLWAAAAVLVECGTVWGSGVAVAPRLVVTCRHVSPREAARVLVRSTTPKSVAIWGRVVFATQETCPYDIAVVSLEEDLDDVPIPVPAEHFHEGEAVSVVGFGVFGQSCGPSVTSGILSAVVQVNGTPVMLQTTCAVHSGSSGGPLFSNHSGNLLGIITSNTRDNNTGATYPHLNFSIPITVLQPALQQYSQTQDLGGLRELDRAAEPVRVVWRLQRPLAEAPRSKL
Sequence of UniProt Q7Z4G4 (Q7Z4G4 whole entry): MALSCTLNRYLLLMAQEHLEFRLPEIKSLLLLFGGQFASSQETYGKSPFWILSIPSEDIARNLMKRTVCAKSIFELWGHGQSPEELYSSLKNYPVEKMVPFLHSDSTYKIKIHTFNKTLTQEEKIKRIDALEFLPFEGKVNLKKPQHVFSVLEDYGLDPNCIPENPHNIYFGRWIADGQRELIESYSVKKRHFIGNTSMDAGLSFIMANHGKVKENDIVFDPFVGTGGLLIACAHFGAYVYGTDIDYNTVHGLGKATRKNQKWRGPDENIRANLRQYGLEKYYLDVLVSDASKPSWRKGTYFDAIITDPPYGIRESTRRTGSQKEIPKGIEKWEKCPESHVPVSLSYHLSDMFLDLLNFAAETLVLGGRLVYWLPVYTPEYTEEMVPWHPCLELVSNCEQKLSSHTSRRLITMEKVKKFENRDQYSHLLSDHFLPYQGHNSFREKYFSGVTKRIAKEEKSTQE
Sequence of UniProt O60636 (O60636 whole entry): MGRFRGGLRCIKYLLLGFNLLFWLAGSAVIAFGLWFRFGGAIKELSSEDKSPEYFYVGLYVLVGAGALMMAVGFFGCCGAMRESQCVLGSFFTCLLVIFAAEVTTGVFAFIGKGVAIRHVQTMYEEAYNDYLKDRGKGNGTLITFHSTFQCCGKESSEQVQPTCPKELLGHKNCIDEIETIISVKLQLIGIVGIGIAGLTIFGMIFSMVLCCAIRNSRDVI
Sequence of UniProt Q13263 (Q13263 whole entry, looked up): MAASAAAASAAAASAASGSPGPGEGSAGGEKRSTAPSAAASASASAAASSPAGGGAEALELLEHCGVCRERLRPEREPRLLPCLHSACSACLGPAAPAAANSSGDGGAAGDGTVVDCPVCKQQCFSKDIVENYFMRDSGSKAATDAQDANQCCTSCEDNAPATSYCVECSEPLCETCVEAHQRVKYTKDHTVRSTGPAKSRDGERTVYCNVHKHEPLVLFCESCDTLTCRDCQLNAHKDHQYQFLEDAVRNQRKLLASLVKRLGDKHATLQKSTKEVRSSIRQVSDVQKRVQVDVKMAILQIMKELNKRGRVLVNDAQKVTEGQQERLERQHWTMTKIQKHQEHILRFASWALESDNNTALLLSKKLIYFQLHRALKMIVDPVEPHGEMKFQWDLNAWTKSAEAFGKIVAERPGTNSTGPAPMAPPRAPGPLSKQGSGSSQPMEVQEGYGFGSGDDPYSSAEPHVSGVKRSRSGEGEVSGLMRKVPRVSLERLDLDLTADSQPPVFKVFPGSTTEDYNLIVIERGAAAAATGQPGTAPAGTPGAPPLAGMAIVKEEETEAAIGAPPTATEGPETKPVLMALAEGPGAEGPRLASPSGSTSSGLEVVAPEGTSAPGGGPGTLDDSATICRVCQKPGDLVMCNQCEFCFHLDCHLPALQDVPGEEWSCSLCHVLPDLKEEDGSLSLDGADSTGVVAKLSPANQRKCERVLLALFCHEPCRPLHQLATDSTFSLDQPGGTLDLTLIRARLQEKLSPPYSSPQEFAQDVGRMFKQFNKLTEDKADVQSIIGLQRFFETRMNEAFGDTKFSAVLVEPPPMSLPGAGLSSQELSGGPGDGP
Sequence of UniProt O15042 (O15042 whole entry, looked up): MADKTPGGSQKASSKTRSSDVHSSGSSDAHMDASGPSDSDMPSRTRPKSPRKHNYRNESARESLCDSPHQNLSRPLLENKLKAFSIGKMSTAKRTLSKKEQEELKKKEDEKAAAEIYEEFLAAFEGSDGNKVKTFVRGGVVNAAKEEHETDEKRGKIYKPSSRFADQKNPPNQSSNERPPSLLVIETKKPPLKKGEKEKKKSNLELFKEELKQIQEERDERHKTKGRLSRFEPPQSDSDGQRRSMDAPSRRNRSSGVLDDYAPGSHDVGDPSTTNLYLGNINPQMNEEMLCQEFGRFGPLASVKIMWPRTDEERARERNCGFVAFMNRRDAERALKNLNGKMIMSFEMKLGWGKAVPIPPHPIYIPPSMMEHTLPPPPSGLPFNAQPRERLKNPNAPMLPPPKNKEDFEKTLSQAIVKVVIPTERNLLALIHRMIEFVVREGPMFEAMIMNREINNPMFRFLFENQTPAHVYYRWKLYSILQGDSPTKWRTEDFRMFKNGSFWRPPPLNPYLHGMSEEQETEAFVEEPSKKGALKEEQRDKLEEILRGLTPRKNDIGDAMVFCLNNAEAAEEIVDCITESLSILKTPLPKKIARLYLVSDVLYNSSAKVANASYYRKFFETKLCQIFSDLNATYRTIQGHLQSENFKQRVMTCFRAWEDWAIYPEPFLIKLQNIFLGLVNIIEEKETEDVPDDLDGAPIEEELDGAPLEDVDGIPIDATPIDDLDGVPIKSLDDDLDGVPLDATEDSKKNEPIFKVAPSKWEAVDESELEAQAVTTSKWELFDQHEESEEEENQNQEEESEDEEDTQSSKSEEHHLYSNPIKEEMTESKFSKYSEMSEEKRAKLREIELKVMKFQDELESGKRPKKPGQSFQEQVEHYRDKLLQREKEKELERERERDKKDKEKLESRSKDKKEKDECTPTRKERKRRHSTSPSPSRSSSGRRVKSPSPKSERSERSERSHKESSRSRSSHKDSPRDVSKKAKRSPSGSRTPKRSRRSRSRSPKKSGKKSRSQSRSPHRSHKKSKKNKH
Sequence of UniProt P51784 (P51784 whole entry, looked up): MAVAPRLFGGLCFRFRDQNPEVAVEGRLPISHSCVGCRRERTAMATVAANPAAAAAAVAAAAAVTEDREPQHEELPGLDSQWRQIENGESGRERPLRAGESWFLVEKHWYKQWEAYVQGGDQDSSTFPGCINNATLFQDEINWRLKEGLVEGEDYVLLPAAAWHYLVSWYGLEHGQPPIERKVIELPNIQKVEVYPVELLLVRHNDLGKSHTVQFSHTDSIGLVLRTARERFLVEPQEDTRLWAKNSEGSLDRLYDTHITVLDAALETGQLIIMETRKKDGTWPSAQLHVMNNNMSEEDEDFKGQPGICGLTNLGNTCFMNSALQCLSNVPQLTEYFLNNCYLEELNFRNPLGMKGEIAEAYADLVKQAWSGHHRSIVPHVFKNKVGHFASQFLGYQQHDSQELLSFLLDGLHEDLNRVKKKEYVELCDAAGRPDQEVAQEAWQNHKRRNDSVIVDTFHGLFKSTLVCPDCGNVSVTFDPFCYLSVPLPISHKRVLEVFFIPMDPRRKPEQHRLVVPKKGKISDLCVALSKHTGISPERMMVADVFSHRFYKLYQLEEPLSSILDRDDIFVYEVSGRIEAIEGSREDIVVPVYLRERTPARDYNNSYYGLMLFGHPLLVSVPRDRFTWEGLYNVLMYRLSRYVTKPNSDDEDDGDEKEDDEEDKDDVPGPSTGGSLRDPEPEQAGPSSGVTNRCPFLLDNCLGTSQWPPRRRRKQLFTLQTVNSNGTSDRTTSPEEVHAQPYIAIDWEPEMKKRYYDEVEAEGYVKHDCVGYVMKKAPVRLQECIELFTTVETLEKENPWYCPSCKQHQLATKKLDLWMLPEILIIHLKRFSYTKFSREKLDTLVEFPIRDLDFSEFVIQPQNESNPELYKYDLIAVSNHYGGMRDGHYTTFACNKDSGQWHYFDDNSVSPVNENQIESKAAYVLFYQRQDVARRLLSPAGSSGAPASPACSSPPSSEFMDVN
Sequence of UniProt Q8IV63 (Q8IV63 whole entry, looked up): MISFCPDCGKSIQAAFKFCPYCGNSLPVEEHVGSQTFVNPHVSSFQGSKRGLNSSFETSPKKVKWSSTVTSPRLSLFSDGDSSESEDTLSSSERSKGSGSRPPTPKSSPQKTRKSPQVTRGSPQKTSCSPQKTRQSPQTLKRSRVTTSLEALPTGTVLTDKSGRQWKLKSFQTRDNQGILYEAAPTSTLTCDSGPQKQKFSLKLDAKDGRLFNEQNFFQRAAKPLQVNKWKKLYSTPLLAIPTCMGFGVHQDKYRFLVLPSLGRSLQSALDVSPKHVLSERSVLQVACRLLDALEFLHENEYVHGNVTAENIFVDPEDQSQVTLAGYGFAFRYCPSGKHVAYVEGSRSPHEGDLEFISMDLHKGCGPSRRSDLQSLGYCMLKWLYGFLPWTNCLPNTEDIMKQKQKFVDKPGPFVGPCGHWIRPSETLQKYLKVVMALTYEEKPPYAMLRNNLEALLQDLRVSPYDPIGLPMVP

Target	probe-labelled cysteine peptide fold change (10 µM)	probe-labelled cysteine peptide fold change (50 µM)
TUBAL3_A6NHL2_322+323_YMACCLLYR<|>TUBA1B_P68366_315+316_YMACCLLYR<|>TUBA4A_Q9BQE3_315+316_YMACCLLYR (UniProt P68366+Q9BQE3+A6NHL2)	-0.349	-0.661
VTA1_Q9NP79_87_QLGDNEAITQEIVGCAHLENYALK (UniProt Q9NP79)	0.0147	0.136
UBN1_Q9NPG3_711_VGGVLCTEEK (UniProt Q9NPG3)	-0.0763	0.0664
USP34_Q70CQ2_1330_KGEGVQLPASCLPPPQK (UniProt Q70CQ2)	-0.079	-0.0424
TRIM25_Q14258_498_FTYCSQVLGLHCYK (UniProt Q14258)	-1.23	-2.92
TYK2_P29597_736_NLVHGNVCGR (UniProt P29597)	-0.00731	-0.24
TRA2B_P62995_119_ANPDPNCCLGVFGLSLYTTER (UniProt P62995)	0.163	0.111
VPS33B_Q9H267_259_CGSVDFGPEVTSSDK (UniProt Q9H267)	0.169	0.293
VPS16_Q9H269_763_SPIGYLPFVEICMK (UniProt Q9H269)	0.149	0.152
TRMT1_Q9NXH9_621_GDQCCYSHSPPTPR (UniProt Q9NXH9)	-0.0265	-0.0659
TYSND1_Q2T9J0_17_AAEQAGCMVSASR (UniProt Q2T9J0)	0.0109	0.0758
TRRAP_Q9Y4A5_2513_STPIGTSCQGAMLPSITNVINLADSHDR (UniProt Q9Y4A5)	0.223	0.295
VRK3_Q8IV63_418_FVDKPGPFVGPCGHWIRPSETLQK (UniProt Q8IV63)	-0.347	-1.2
TSPAN2_O60636_164_ESSEQVQPTCPK (UniProt O60636)	-0.411	-0.422
TRIM13_O60858_106_GHLGQPLNIFCLTDMQLICGICATR (UniProt O60858)	0.0739	-0.215
TXNL1_O43396_149_AGCECLNESDEHGFDNCLRK (UniProt O43396)	-0.189	-0.0731
UROD_P06132_308_TVTLQGNLDPCALYASEEEIGQLVK (UniProt P06132)	-0.0737	0.0622
VPS37A_Q8NEZ2_375_TICHCR (UniProt Q8NEZ2)	0.41	1.08

Target	probe-labelled cysteine peptide fold change (10 µM)	probe-labelled cysteine peptide fold change (50 µM)
TRIM28_Q13263_717_VLLALFCHEPCR (UniProt Q13263)	0.00318	0.0176
USP9X_Q93008_1061_AICLDHAK (UniProt Q93008)	0.267	0.565
TPRKB_Q9Y3C4_167_LSSQEESIGTLLDAIICR (UniProt Q9Y3C4)	0.0132	-0.163
USP19_O94966_656+659_LVCPVCAK (UniProt O94966)	-0.159	-1.2
USP40_Q9NVE5_1054_RIEICLEPLQK (UniProt Q9NVE5)	0.0209	-0.0411
USP13_Q92995_231_ENLWLNLTDGSVLCGK (UniProt Q92995)	0.0774	0.113
USP11_P51784_894_DGHYTTFACNK (UniProt P51784)	-0.051	-0.393
UBA6_A0AVT1_721_ALQLLHCFPLDIR	0.0248	0.215
UBR7_Q8N806_155+158_RPYPDPEDEIPDEMIQCVVCEDWFHGR (UniProt Q8N806)	-0.195	-1.14
VPS13C_Q709C8_2289_GIEHSLIEENCGVVVESIQVTLECGLGHR (UniProt Q709C8)	-0.105	-0.0661
TRIM33_Q9UPN9_582_GNMNCGAFQAHQMR (UniProt Q9UPN9)	-0.217	-0.598
TXNIP_Q9H3M7_170_KVSCMFIPDGR (UniProt Q9H3M7)	0.205	-1.47
U2SURP_O15042_918_EKDECTPTRK (UniProt O15042)	-0.0489	0.231
UBR4_Q5T4S7_2618+2619_QLEGDCCSFITQLVNHFWK (UniProt Q5T4S7)	0.0442	-1.45
TSN_Q15631_225_ETAAACVEK (UniProt Q15631)	-0.291	-0.282
UBR1_Q8IWV7_1603_NSLIELPDDYSCLLNQASHFR (UniProt Q8IWV7)	-0.114	-0.631
TRMT11_Q7Z4G4_161_KPQHVFSVLEDYGLDPNCIPENPHNIYFGR (UniProt Q7Z4G4)	-0.0115	-0.0241
